PubChem BioAssay AID504607 (Sanford-Burnham Center for Chemical Genomics, 2011)
Hit rate of the full screen: of about 6,200 compounds, about 4,800 (77%) were called active.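 Rule for the calls: active = mean inhibition at 8 µM reaching about 37%, which flags the compound as non-specific (limit read from the data); inactive = the rest.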 The set was probably picked from earlier hits. Only a sample is shown.

Test: luminescence decrease from intact luciferase reporter – cell-based, single concentration, SaOS-2, counter-screen for Mdm2/MdmX interaction inhibitor project, confirmation (AID 504607);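 note: p53-null SaOS-2 cells with luciferase driven by a doxycycline-inducible promoter; compound on cells about two nights before reading with doxycycline added after day one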
Conditions: SaOS-2 full-length luciferase counterscreen, at 8 µM, hits give high values

Structure (SMILES) | inhibition
CN(C)CC(O)COc1ccc(C(C)(C)c2ccc(OCC(O)CN(C)C)cc2)cc1 (configuration not stated) | 56.8% (active)
CN(Cc1ccccc1)CC(O)COc1ccc(CNCc2cc3ccccc3s2)cc1 (configuration not stated) | 79.3% (active)
N#Cc1ccc(C(=O)Nc2nc(-c3cccs3)c(C(=O)C(F)(F)F)s2)cc1 | 54.4% (active)
COc1ccc(CNc2nc(NCc3ccc(OC)cc3)c3ncn(C4CCCC4)c3n2)cc1 | 73% (active)
FC(F)(F)c1nnc2c3ccccc3c(Cl)nn12 | 79.9% (active)
c1ccc2c(c1)CSc1sccc1C2=C1CCNCC1 | 44.8% (active)
O=C(NC(Nc1nc2ccc([N+](=O)[O-])cc2s1)(C(F)(F)F)C(F)(F)F)c1ccccc1 | 8.11% (inactive)
C=CCSc1nsc(NC(=O)Nc2cccc(C(C)=O)c2)n1 | 21.9% (inactive)
C=C(C)C(=O)O[C@H]1C/C(C)=C\C(=O)/C=C(\C)[C@H](O)[C@@H]2OC(=O)C(=C)[C@@H]21 | 51.4% (active)
CC(C)n1cnc2c(Nc3cccc(Cl)c3)nc(N(CCO)CCCO)nc21 | 47.6% (active)
CC(=O)Nc1nc(C)c(-c2csc(Nc3ccc(S(N)(=O)=O)cc3)n2)s1 | 31.7% (inactive)
COc1cc(SC)ccc1C(=O)Nc1nc(C)cs1 | 43.3% (active)
Cc1ccc(-c2nn(C(C)(C)C)c3ncnc(N)c23)cc1 | 30.7% (inactive)
COc1cccc2cc(C(N)=O)/c(=N\NC(=O)c3ccccc3)oc12 | 137% (active)
COc1ccc(/C=C2\SC(=S)N(CCC(=O)Nc3ccccn3)C2=O)cc1OC | 72.7% (active)
COc1cccc(-c2sc3ccc(OC)cc3c2-c2ccc(OCCN3CCCCC3)cc2)c1 | 32.7% (inactive)
Cc1c(C(=O)N/N=C/c2ccccc2)[nH]c2c([N+](=O)[O-])cccc12 | 48.3% (active)
O=C(/C=C/c1ccc(Cl)c([N+](=O)[O-])c1)c1cccnc1 | 67.5% (active)
O=C(CCCN1C(=O)/C(=C/c2ccco2)SC1=S)Nc1ccccc1 | 50% (active)

Structure (SMILES) | inhibition
Cc1ccc(C(=O)Nc2sc(Cc3ccc4c(c3)OCO4)c(C)c2C(N)=O)cc1 | 89.9% (active)
O=C(CCCCCn1c(=S)[nH]c2cc3c(cc2c1=O)OCO3)N1CCN(c2ccc(F)cc2)CC1 | 79.3% (active)
CCCCCCCCCCOC(=O)Cn1c(COc2cccc(OC)c2)[n+](C)c2ccccc21 | 31.2% (inactive)
COc1ccc(/C=C/C(=O)c2ccc(NS(=O)(=O)c3ccc(C)cc3)cc2)cc1O | 65.2% (active)
COc1cccc(-n2c(SCC(=O)NC3CCCCC3)nc3n[nH]c(C)c3c2=N)c1 | 66.3% (active)
Cc1cccc(NC(=O)Nc2cccc(Oc3c(F)c(F)c(F)c(F)c3F)c2)c1 | 32.5% (inactive)
N/C(=N\OC(=O)c1ccc2c(c1)OCO2)c1ccc(Br)cc1 | 137% (active)
COc1ccccc1-n1nnnc1S(=O)(=O)Cc1ccc(Cl)cc1 | 52.1% (active)
CCCCC(O)(CCCC)C(=O)NN(C(=O)CCl)c1ccccc1 | 34% (inactive)
O=C(CSc1nc(Nc2ccccc2)nc(N2CCOCC2)n1)Nc1cc(Cl)ccc1O | 65.1% (active)
Cc1cc(Nc2cc(N3CCN(C)CC3)nc(Sc3ccc(NC(=O)C4CC4)cc3)n2)n[nH]1 | 41.6% (active)
CC(=O)c1ccc(Oc2cc(C)nc(-n3nc(C)cc3C)n2)cc1 | 78.7% (active)
Cc1ccc(N(Cc2cc(=O)[nH]c3ccccc23)C(=O)CCl)cc1 | 25.3% (inactive)
Cc1ccc(C2CC(=O)NC(SCC(=O)OCc3ccccc3)=C2C#N)o1 (configuration not stated) | 55.9% (active)
c1ccc2c(c1)C(=NC1CCCCC1)NC2=NC1CCCCC1 | 42.2% (active)
CC(C)(C)Nc1nc(-c2ccccn2)nc2ccccc12 | 23.3% (inactive)
O=C1/C(=C\c2ccccc2Cl)SC(=S)N1CCC(=O)N1CCCc2ccccc21 | 43.1% (active)
Cc1cccc(NS(=O)(=O)c2ccc(-c3cnc(C4CC4)o3)cc2)c1 | 63.9% (active)
